Compound activity: PubChem, several laboratories
Shown are actives, neighbours in structure and some others; about 3.5% of the full set was active somewhere.
GDH-TPI inh – GDH-TPI coupling enzyme inhibitors, primary screen, artefact control for M. tuberculosis FBA inhibitor project, biochemical, absorbance, full deck | GDH-TPI coupled enzyme counterscreen, NADH absorbance | inhibition, % at 4.8 µM | 360,000 compounds, 1.2% hits | AID 588335, 2011; in the data active = inhibition above about 30%;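 note: 0% = DMSO wells and 100% = wells lacking the enzyme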
Mtb FBA inh – Mtb FBA enzyme inhibitors, primary screen, biochemical, fluorescence, strain H37Rv; 360,000 compounds, 2.3% hits; Fructose-bisphosphate aldolase (Mycobacterium tuberculosis (strain ATCC 25618 / H37Rv)), …; inhibition, % at 1 µM; AID 588726, 2011; purified M. tuberculosis FBA, fluorescence read-out; in the data active = inhibition above about 27%;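 note: 0% = vehicle and 100% = reference inhibitor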
Target sequence (P9WQA3 whole entry, looked up): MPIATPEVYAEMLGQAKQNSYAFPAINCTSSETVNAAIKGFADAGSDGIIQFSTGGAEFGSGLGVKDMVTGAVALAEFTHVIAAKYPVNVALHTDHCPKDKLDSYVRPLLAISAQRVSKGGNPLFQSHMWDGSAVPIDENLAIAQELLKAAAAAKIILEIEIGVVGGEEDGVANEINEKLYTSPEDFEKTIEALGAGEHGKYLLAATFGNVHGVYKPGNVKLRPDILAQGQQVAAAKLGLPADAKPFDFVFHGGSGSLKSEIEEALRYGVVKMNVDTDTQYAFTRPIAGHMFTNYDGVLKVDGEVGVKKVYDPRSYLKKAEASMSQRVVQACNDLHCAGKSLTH
Rv3671c protease – Rv3671c serine protease inhibitors, primary screen, biochemical, fluorescence polarization, M. tuberculosis H37Rv | P9WHR9 | inhibition, % at 5.96 µM | 320,000 compounds, 0.048% hits | AID 2606, 2010; in the data active = inhibition above about 38%;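 note: extracellular domain of Rv3671c used as enzyme; 0% = enzyme with DMSO and 100% = no enzyme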
Mtb betalactam – beta-lactam sensitization of Mtb H37Rv, H37Rv. 330,000 compounds, 0.27% hits. inhibition, % at 25 µM. M. tuberculosis H37Rv growth with meropenem, percent inhibition; call rule not given here;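 note: growth measured after seven days incubation then overnight dye step; 0% = bacteria only wells and 100% = bacteria with antibiotic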
Mtb UGM inh – M. tuberculosis UGM enzyme inhibitors, primary screen, biochemical, fluorescence polarization, single point; inhibition, % at 10 µM; AID 504406, 2011; purified UGM, fluorescence polarization probe displacement; 320,000 compounds, 0.06% hits; in the data active = inhibition above about 10%, passing the limit was not always enough; inconclusive = no clear call, values can overlap the other calls
Target sequence (P9WIQ1 whole entry, looked up): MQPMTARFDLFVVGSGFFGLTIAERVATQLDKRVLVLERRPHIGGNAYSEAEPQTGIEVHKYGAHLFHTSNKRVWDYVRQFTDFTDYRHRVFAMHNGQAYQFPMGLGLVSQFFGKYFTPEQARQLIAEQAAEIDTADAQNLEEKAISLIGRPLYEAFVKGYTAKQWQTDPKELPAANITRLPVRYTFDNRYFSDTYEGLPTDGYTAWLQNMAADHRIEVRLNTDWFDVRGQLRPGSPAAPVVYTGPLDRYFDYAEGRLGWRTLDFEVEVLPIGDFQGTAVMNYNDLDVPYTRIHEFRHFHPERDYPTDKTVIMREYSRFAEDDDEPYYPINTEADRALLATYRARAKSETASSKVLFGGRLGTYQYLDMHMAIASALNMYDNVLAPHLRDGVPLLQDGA
The depositor's hits bear a star; ? = inconclusive; · = no result given; + = active, no number.

SMILES | GDH-TPI inh | Mtb FBA inh | Rv3671c protease | Mtb betalactam | Mtb UGM inh
COCCCNC(=O)Cn1cc(/C=C2\C(=O)NC(=O)N(c3ccccc3F)C2=O)c2ccccc21 | 11.2 | -1.3 | 1.5 | 7.6 | 22.7*
CCOC(=O)CN1N=C(/C=C/c2ccc(OC)cc2)CCC1=O | 37.9* | 1.1 | 2.2 | -13.4 | 2.3
COCCCn1cnc2c(c1=O)c1nc3ccccc3nc1n2-c1ccccc1 | 6.9 | 6.5 | 0.4 | 59.5 | -2.1
CC1CCC(CN2C(Nc3ccccc3)=NC[C@@H]2Cc2ccccc2)CC1 (stereo partly drawn) | -0.9 | 5.1 | -1.1 | 14.9 | -1.6
O=C(O)c1cc2[nH]c3c(c2cc1Cl)CCCC3 | 2.5 | 8.0 | 1.9 | 3.9 | 4.5
COc1ccccc1-c1cc(C(F)(F)F)c(C#N)c(=O)[nH]1 | 9.9 | + | 12.3 | -8.6 | -0.3
Cc1ccc(C(=O)N2N=C(c3ccc(NS(C)(=O)=O)cc3)CC2c2cccs2)cc1 (stereo not drawn) | 25.6 | 1.0 | -4.5 | 97.9 | 0.3
COc1ccccc1CN1CC(C(=O)NC2CCOCC2)CCC1=O (stereo not drawn) | 10.3 | 2.7 | -2.0 | -13.4 | -0.6
COc1ccc(-c2cc(C(=O)OCC(=O)Nc3cc(C)on3)c3ccccc3n2)cc1OC | 0.5 | -0.8 | -9.3 | -2.8 | -0.6
CN(/N=C/c1ccccc1O)C(=S)c1ccccc1 | 32.2* | 0.9 | 0.4 | 11.0 | -1.2
CCOC(=O)N1CCc2c(sc(NC(=O)CN(CC)CC)c2C#N)C1 | 5.5 | 1.5 | -0.5 | -10.3 | 1.9
Cc1cc(Nc2nc3ccccc3[nH]c2=O)n(-c2ccccc2)n1 | 42.5* | 4.2 | -12.5 | -3.3 | 1.6
COC(CNC(=O)c1cc(Sc2nnc(C)s2)nc2ccccc12)OC | 5.4 | -4.9 | 3.9 | -7.1 | 1.8
CCOC(=O)CCc1c(C)nc2c(c(C)nn2-c2ccc(C)cc2)c1C | 0.0 | 7.5 | 1.4 | 5.7 | 4.2
Cc1nc2ccc(NC(=O)c3cccs3)cc2s1 | 2.4 | -0.4 | -4.5 | 14.3 | -2.2
Cc1cc(C)[n+](-c2ccc(C(C)C)cc2)c2[nH]c(=O)[nH]c(=O)c12 | 11.5 | + | -15.6 | 4.4 | -1.1
Cc1cc(C)nc(N2CCCC(CCC(=O)NCc3ccc(F)c(F)c3)C2)n1 (stereo not drawn) | -0.3 | 0.1 | 0.7 | 12.4 | 0.3
Cc1nn(CC(=O)c2ccc3c(c2)OCCO3)c(=O)c(C#N)c1C | 7.3 | 0.4 | 5.9 | 2.7 | -0.1
CN=c1scc(C)n1/N=C/c1cc(Br)c(O)c(OC)c1 | 5.7 | 1.6 | 8.8 | -3.3 | 0.1
CN(Cc1ccccc1)C1=CC(=[N+]2CCCC2)CC(C)(C)C1 | 52.0* | -2.2 | -3.3 | -4.0 | -0.3
CCCCn1c(=NC(=O)c2ccco2)c(C(=O)OCC)cc2c(=O)n3ccccc3nc21 | 8.0 | 196.5* | 4.9 | 1.2 | 0.0
CCCOc1ccc(/C=C2\SC(N)=NC2=O)cc1OC | 15.2 | -0.5 | -8.7 | 19.9 | -0.2
CCOc1cc(/C=C2\C(=O)N(c3nc(-c4ccc(Br)cc4)cs3)N=C2c2ccccc2)ccc1O | 31.4* | 0.7 | 17.7 | 4.2 | -0.9
Cc1c(CC(=O)O)c(=O)oc2cc(OCc3ccc(Cl)cc3)ccc12 | 18.0 | 126.4* | -4.5 | -3.2 | 1.9
CCOCCCn1c(=N)c(C(=O)NCc2ccc3c(c2)OCO3)cc2c(=O)n3cccc(C)c3nc21 | 9.6 | 5.7 | -7.7 | 50.5 | 4.1
SMILES | GDH-TPI inh | Mtb FBA inh | Rv3671c protease | Mtb betalactam | Mtb UGM inh
Cc1cc(N(C)C)c(C#N)c(=O)[nH]1 | -8.8 | 1.9 | 5.7 | -0.6 | -2.8
CC(=O)Nc1ccc(N=Nc2ccccc2)cc1 | 35.9* | -4.3 | 4.1 | 2.4 | -1.8
Cc1cc2c(C)cc(=O)oc2c2c1NCCC2 | 1.9 | + | 0.5 | 1.1 | 2.3
COc1ccc(/C=N/NC(=O)c2ccco2)cc1OCc1ccccc1 | 39.5* | -1.6 | 4.1 | -10.6 | 1.6
CCCC(NC(=O)COc1cc2c(c3oc(=O)c(C)c(C)c13)CCC(C)(C)O2)C(=O)O (stereo not drawn) | 17.1 | + | 4.2 | 6.1 | -0.4
Cc1c(CC(=O)O)c(=O)oc2cc(OCc3nn[nH]n3)ccc12 | 10.7 | + | -0.6 | -6.9 | -1.9
O=c1c2c(nc(NCCO)n1CC1CCCCC1)-c1ccccc1CC21CCCC1 | 12.0 | 42.9* | -1.9 | 24.1 | 1.2
COc1ccc(NC(=S)NC(=O)c2cncc(Br)c2)cc1 | 7.3 | -0.5 | 5.3 | -11.5 | -0.3
O=C(COc1ccccc1O)NCCN1CCOCC1 | 3.7 | 1.5 | 6.4 | -8.6 | 0.1
Cc1cc(=O)oc2cc(NS(=O)(=O)c3ccc(F)cc3)ccc12 | 51.7* | · | 5.0 | -0.8 | 0.1
COc1ccc(C(=O)/C=C/Nc2c(C)n(C)n(-c3ccccc3)c2=O)cc1OC | 35.0* | -1.5 | -5.9 | -8.8 | 1.6
O=c1ccc(/C=C/c2ccccc2)nn1Cc1ccccc1 | 10.8 | 25.4 | -4.0 | 6.3 | -1.8
Cc1cc(OCC(=O)C(C)(C)C)c2c(C)c(C)c(=O)oc2c1 | 5.1 | 48.6* | -5.5 | -3.8 | -2.2
O=C(Nc1c(-c2ccccc2)nc2ccccn12)c1ccccc1 | 0.8 | -1.4 | 0.9 | 1.0 | -1.6
S=c1[nH]nc(-c2ccccc2)n1/N=C/C=C/c1ccco1 | 32.6* | -2.4 | -7.0 | 0.8 | 1.3
CC(=O)N1CCc2cc(S(=O)(=O)NC(CC(C)C)C(=O)N3CCCC3)ccc21 (stereo not drawn) | 5.2 | 0.5 | -2.7 | -5.5 | -1.1
Cn1nc(C(=O)OCC(=O)Nc2ccc3ccccc3c2)c2ccccc2c1=O | -6.5 | -1.9 | 5.5 | 11.5 | 0.1
CNC(=S)N1CCN(c2c(F)cc3c(=O)c(C(=O)O)cn(C4CC4)c3c2OC)CC1C (stereo not drawn) | 8.8 | 13.8 | -4.3 | 99.7 | -1.6
CN(C)c1ccc(C2Nc3ccccc3C(=O)N2CCCN2CCOCC2)cc1 (stereo not drawn) | 13.1 | 10.4 | 3.1 | -8.6 | -3.8
CCO/N=C(\C)c1c(O)c(CC)c(-c2ccccc2)n(-c2ccccc2)c1=O | 5.2 | 0.2 | 3.1 | 13.4 | 5.1
Cc1nc2ccc(NC(=O)c3cncc(Br)c3)cc2s1 | 6.9 | -1.1 | -0.7 | 14.4 | 1.7
Cc1ccc(NS(=O)(=O)c2cc(C(=O)Nc3cccnc3)ccc2C)cc1 | 4.2 | 0.8 | · | -2.3 | -5.4
COc1ccc(C2CC(=O)C3=C(C2)Nc2ccccc2NC3c2coc3ccccc3c2=O)cc1OC (stereo not drawn) | 40.1* | 1.8 | 1.9 | -10.7 | -0.4
COc1ccc(NC(=O)Nc2ccc3c(c2)C(=O)N([C@H](C)CO)C[C@H](C)[C@@H](CN(C)C(=O)Nc2c(C)noc2C)O3)cc1 | 7.6 | 2.1 | 0.1 | -9.1 | 3.1
CCc1ccc(N=C2NC(=O)/C(=C/c3cc(Br)c(OCC(=O)O)c(OC)c3)S2)cc1 | 34.0* | 2.3 | -2.3 | -5.6 | 0.3
SMILES | GDH-TPI inh | Mtb FBA inh | Rv3671c protease | Mtb betalactam | Mtb UGM inh
COc1ccc(/C=N/N=C2/NC(=O)CC(C(=O)O)S2)cc1 (stereo not drawn) | 54.5* | -3.2 | -1.9 | -0.1 | -0.2
CN(C)S(=O)(=O)c1cccc(NC(=O)CCc2c[nH]c3ccccc23)c1 | 5.9 | 2.7 | 4.8 | -1.3 | -0.4
Cc1nc(S/C(=C/c2ccc(-c3ccc(C(=O)O)cc3)o2)C(=O)O)n[nH]1 | 27.9 | -19.4 | 33.7 | -7.6 | 0.2
CCc1c(C)c2cc(Cl)c(O)c(CN3CCCCC3)c2oc1=O | 1.6 | + | 1.2 | 10.9 | 0.5
N#CCCn1cc(CNC2CCC(O)CC2)c2ccccc21 (stereo not drawn) | 1.9 | -2.6 | -0.8 | -3.8 | -0.2
CCC1(CC)Cc2ccccc2-c2nc(NCCO)[nH]c(=O)c21 | 19.8 | 168.5* | -6.8 | 15.1 | 2.4
